Reference: ChEMBL document CHEMBL3988442, “University of Dundee, Small-Polar-MMV Screening Library” (2021)
Hit rate of the full screen: of about 69,000 compounds, about 950 (1.4%) showed an effect of 50% or more. The sample holds strong results, similar compounds and a random draw of the others, so the mix is not that of the screen.

Test system: Mycobacterium tuberculosis
Assay: Cornell M. t heat shock assay; note: in the data most compounds retested in dose-response had high values
Assay type: functional, organism-based
Parameters: dose or concentration left out as unconfirmed

SMILES | Percent Effect
O=C(O)C(F)(F)F.O=C([C@@H]1C[C@@H]2CCN(CCc3ccccc3)C[C@H]2O1)N1CCCC1 | 7.524%
CNc1cncc(C2CCCN2Cc2ccn(C)n2)n1 (stereo unspecified) | -19.6%
O=c1[nH]c(CCN2CCCC2Cn2cncn2)nc2ccccc12 (stereo unspecified) | 48.51%
O=c1[nH]c2ccccc2cc1CN(Cc1ccccn1)CC1CCCO1 (stereo unspecified) | 51.43%
CN1CC(=O)N(c2ccsc2)CC12CCN(Cc1cnn(C)c1)C2.O=C(O)C(F)(F)F.O=C(O)C(F)(F)F (stereo unspecified) | -44.55%
CCCS(=O)(=O)N1CCC2(CC1)CN(CC1CCOC1)c1ccccc12.O=C(O)C(F)(F)F (stereo unspecified) | 28.34%
COc1cccc(CNC(C)C)c1OCc1ccc(C)cc1.Cl | 4.479%
COc1ccc(CN2CCc3c(nc(-c4ccccn4)[nH]c3=O)C2)cc1 | 89.16%
Cc1cnn(CCNCc2csc(-c3ccc4c(c3)OCO4)n2)c1 | 93.68%
Cl.O[C@@H]1CN(Cc2ccc(F)c(F)c2)CC[C@H]1NCc1ccccn1 | -13.15%
COCC(=O)N1CCCCC1c1ccnc(Nc2cnccn2)n1 (stereo unspecified) | -6.25%
Cc1cc(CN(C)CCC(O)c2ccccc2)no1 (stereo unspecified) | 50.59%
c1ccc(OCc2ccncc2)c(CNC2CCc3ncnn3C2)c1 (stereo unspecified) | 14.47%
COc1ccc(C)cc1CN1CCC(c2cc3ncccc3cn2)CC1.Cl | 102.1%
N#Cc1cccc(CN2CCn3cc(Cn4cccn4)nc3C2)c1.O=C(O)C(F)(F)F.O=C(O)C(F)(F)F | -31.57%
O=C(O)C(F)(F)F.O=C(c1ccco1)N1CC[C@@H]2O[C@@H](COCCN3CCCC3)CC[C@@H]21 | -12.96%
CCC(C)NC(=O)CS(=O)(=O)Cc1nc(-c2cccs2)no1 (stereo unspecified) | 65.94%
O=C(NCCOCCO)c1cccnc1Oc1ccc(Cl)cc1 | 43.92%
FC1(F)CCN(Cc2ccccn2)CC12CCN(c1cccnc1)C2.O=C(O)C(F)(F)F.O=C(O)C(F)(F)F.O=C(O)C(F)(F)F (stereo unspecified) | -10.62%
Cn1nnc2c1CCN(Cc1nccs1)C2COCc1ccccc1.O=C(O)C(F)(F)F (stereo unspecified) | 7.839%
CC[C@@H]1N(C)CCC[C@]12CCC(=O)N2Cc1ccncc1.O=C(O)C(F)(F)F.O=C(O)C(F)(F)F | -9.742%
CC(C)Cc1cc(NC(=O)c2ccncc2)n(C)n1 | 18.34%
CCCS(=O)(=O)N1C[C@@H](OCc2ccncc2)[C@H]2OCCC[C@H]21.O=C(O)C(F)(F)F | -14.14%

SMILES | Percent Effect
O=C(NCc1ccccn1)[C@@]12CCO[C@@H]1CCN(c1ncccn1)C2 | 92.45%
Cc1c(C2N3C[C@]4(C(C)C)CN2C[C@](C(C)C)(C3)C4=O)[nH]c(=O)[nH]c1=O (stereo partly specified) | 1.038%
CCn1cc(CN(C)S(=O)(=O)c2cnn(CC)c2C)c(C)n1 | 95.67%
O=C(NC1CC2(CCN(CCO)CC2)Oc2ccccc21)c1csnn1 (stereo unspecified) | 10.49%
CS(=O)(=O)NC[C@H]1OC[C@@H]2CCN(CCc3ccccc3)C[C@@H]21.O=C(O)C(F)(F)F | -13.26%
CN(C)C(=O)N1CCN(c2ccc3ccc(C(=O)NC4CC4)cn23)CC1 | -6.605%
CCOCC1CC2(CCN(C(=O)c3ncccn3)CC2)CO1 (stereo unspecified) | -17.44%
CCCC(=O)N(CCCN1CCOCC1)c1nc2c(C)ccc(Cl)c2s1.Cl | 99.14%
NCCc1nc(N(Cc2cncs2)C2CC2)c2ccccc2n1 | -30.71%
Cc1ccc(C(=O)N2CC3(CCNCC3)c3cc(Cl)ccc32)cn1.O=C(O)C(F)(F)F.O=C(O)C(F)(F)F | 1.032%
N#Cc1ccc(N2CCCC3(CCC(=O)N3CC3CC3)CC2)nc1.O=C(O)C(F)(F)F (stereo unspecified) | 42.6%
Cc1ccc(N2CCC3(CCN(C(=O)c4ccccn4)CC3)CC2)nn1.O=C(O)C(F)(F)F.O=C(O)C(F)(F)F | -19.27%
CCC[C@@H]1CN(C(=O)c2cc3ccccc3s2)C[C@H]1NS(C)(=O)=O | 11.11%
CC(=O)N1N=C(c2ccccc2)OC1C(=O)NCC(=O)OC(C)(C)C (stereo unspecified) | 21.44%
CC(NCc1ccc(OCc2nccn2C)cc1)c1cccnc1 (stereo unspecified) | -26.18%
CNS(=O)(=O)CCNc1cc(C)nc2cc(C)nn12 | 10.96%
O=C(c1cc(-c2ccn(CC3CC3)n2)n2ccccc12)N1CCCO1 | 3.9%
CCOC(=O)CSc1nnc([C@@H](N)CC(C)C)o1.Cl | -13.08%
COc1ccccc1CN1CCCCC1c1n[nH]cc1-c1cc(C)no1.Cl (stereo unspecified) | 14.98%
Cc1cc(C)n(CC2CCCN2C(=O)c2cccnc2N(C)C)n1 (stereo unspecified) | -10.54%
COCCCNC(=O)Nc1ncc(-c2cccc(OC)c2)n1CCOC | -7.26%
Cc1nc(CN(C)C2CCN(Cc3ccc4ccccc4n3)C2)no1 (stereo unspecified) | 86.18%
CN1CCN(Cc2cccnc2)C(=O)C12CCN(Cc1ccco1)CC2.O=C(O)C(F)(F)F.O=C(O)C(F)(F)F.O=C(O)C(F)(F)F | 5.064%

SMILES | Percent Effect
Clc1ccccc1C1(c2ccnc(-c3ncccn3)n2)CCNCC1 | -0.2715%
Cn1cc(C(NCc2ccc(F)cc2)c2cccc(F)c2)cn1 (stereo unspecified) | -7.107%
CC(C)c1cc(CN2CCNCC2)no1 | 100.9%
CC(C)COC(C)C(=O)NCCNC(=O)C(C)C (stereo unspecified) | -3.282%
Cc1noc(C)c1CN1CC[C@H]2[C@H]1CCN2CC1CCOCC1.O=C(O)C(F)(F)F.O=C(O)C(F)(F)F | -9.429%
CC(C)COC(=O)N1CC(=O)N(CCc2ccccc2)CC(O)C1 (stereo unspecified) | 34.47%
Cc1noc([C@H]2C[C@@H]3CCN(c4nnc(C)s4)C[C@H]3O2)n1.O=C(O)C(F)(F)F | 1.861%
COCC(C)NC(=O)c1cn(C(C)(C)C)c2ncccc12 (stereo unspecified) | -8.611%
CCc1c(C)[nH]c(C2(N)CCCCC2)nc1=O.Cl | -31.03%
CCOC(=O)N1CCN(C(=O)c2cc(-c3ccccc3F)on2)CC1 | 9.54%
CCOCC1CN(Cc2cnn(C)c2)Cc2c1cnn2CC.O=C(O)C(F)(F)F (stereo unspecified) | -24.32%
NC1(c2nc(-c3ccccc3)cc(=O)[nH]2)CCCCC1 | 0.6123%
COc1nccnc1-c1cc(NC2CCNCC2)nc2[nH]ccc12 | -16.125%
COc1nc2cc(C)ccc2cc1CN(C)Cc1cc(C)[nH]n1.O=C(O)CC(O)(CC(=O)O)C(=O)O | -1.641%
O=C1C[C@H]2CC[C@@H](CN1)N2C1CCOCC1 | -8.619%
COCCN1CCCn2c(nc(CNC(=O)COC)cc2=O)C1.O=C(O)C(F)(F)F | 37.74%
c1ccc(O[C@H]2COCCN(Cc3c[nH]c4ccccc34)C2)cc1 | 78.8%
CNCCCNc1nc(C2CCCC2)nc2c1cnn2C | -14.72%
Cc1ccc(C(=O)N2CCC3(CC2)COC(COc2cccnc2)C3)o1.O=C(O)C(F)(F)F (stereo unspecified) | -31.88%
CN(C)S(=O)(=O)c1ccc(-c2nc(C#N)c(NC(C)(C)C)o2)o1.Cl | 74.72%
COc1ccc(CN2CC(=O)N(c3ccc(C)cc3)CC2C)cc1O (stereo unspecified) | -4.116%
O=C(c1c[nH]c(=O)c(Cl)c1)N1C[C@@H]2CC[C@H](C1)N(CC1CCC1)C2 | -23.49%
CCCS(=O)(=O)N1CC(=O)N(CCCc2ccccc2)CC(O)C1 (stereo unspecified) | -29.16%

SMILES | Percent Effect
COCCn1cc2c(n1)C(CNCc1nccs1)OCC2.O=C(O)C(F)(F)F.O=C(O)C(F)(F)F (stereo unspecified) | -27.8%
CCNc1ccnc(CN2CCCC2C(=O)Nc2nccs2)c1 (stereo unspecified) | 13.04%
Oc1nc(N2CCOCC2)nc2c1CCN(Cc1cccc(F)c1)CC2 | -9.224%
CCCn1ncc(-c2ccnc(NC3CC(C)(C)NC(C)(C)C3)n2)c1C | -32.44%
N#CC1(C(=O)NCCCNc2ccc(C(F)(F)F)cn2)CCCC1 | 102.8%
NCCc1c(-c2ccccc2)[nH][nH]c1=O.O=C(O)C(=O)O | -25.01%
COc1ccc(C2=CNC(C(F)(F)F)=CC2N)cc1 (stereo unspecified) | 1.706%
CCN(CC)c1ccc2ccc(C(=O)N3CCCCO3)cn12.O=C(O)C(F)(F)F | 56.41%
O=S1(=O)C[C@@H]2[C@H](C1)N(Cc1cc(Cl)cc(Cl)c1)CCN2CC1CC1 | 99.37%
Cc1ccc(C2(CN3CCN(Cc4cnc(C)n4C)CC3)CC2)cc1.Cl | -8.472%
O=C(NCCc1ccccn1)C1(n2cnnn2)CCCCC1 | -1.374%
Cl.Cl.O=C([C@H]1CCCN1)N1CC2(CCNCC2)c2cc(Cl)ccc21 | -22.31%
CO[C@@H]1CCN(S(=O)(=O)c2cccnc2)[C@@H]2CN(CC3CC3)C[C@@H]21.O=C(O)C(F)(F)F.O=C(O)C(F)(F)F | -1.199%
CCN(CC)c1ncnc2c1CCN(C(=O)Cc1ccccn1)CC2.O=C(O)C(F)(F)F.O=C(O)C(F)(F)F | -18.08%
NCC(c1ccccc1)N1CCc2sccc2C1 (stereo unspecified) | 4.411%
COCCN(C)c1ccc(NCc2cscn2)nc1 | 13.97%
CC(C)Nc1nc(N2CCCC2)nc2c1CN(C(C)C)CC2 | 101.9%
COc1cc(COCC2CCN(Cc3cccnc3)CC2)cc(OC)c1.O=C(O)C(=O)O | -22.42%
COCC(=O)NCc1nn(CCN2CCCC2)c(=O)c2ccccc12 | -7.005%
Cc1noc(C)c1CN1CCC2(CC1)C(c1cnn(C)c1)CC(=O)N2C.O=C(O)C(F)(F)F (stereo unspecified) | 38.42%
CCCN1C[C@H]2CC[C@@H]1CN(Cc1ccc(-n3cccn3)cc1)C2 | 105.3%
CNC(=O)[C@H]1C[C@@H]2CN(Cc3ccc(OC)cc3)C[C@H]1O2.O=C(O)C(F)(F)F | 15.08%
